Experimental findings from PubChem BioAssay (Tox21) are described below.

Molecules are shown by their SMILES. Records with an inconclusive call do not appear. Where a call stands in place of a potency, no number is given. Unmarked numbers belong to inactive results. Activity calls are given as the source filed them. Calls come from the whole dose curve; as a rule, active = well fitted cell-killing curve with a large enough effect in the repeat runs; inconclusive = weak or mixed curves, or effect the other way; inactive = flat fitted curve, though single readings scatter. Non-standard residues stand in square brackets, D forms with d. Residues, ends and D or L forms follow the SMILES beside them. *: point of attachment. Sta = CC(C)C[C@H](N)[C@@H](O)CC(=O)O; Isovaleryl = CC(C)CC(=O)*

This experiment in a line: qHTS RealTime-Glo MT Cell Viability Assay in HEK293 cells - 0 hour (AID 1224880). Note: top concentration of the series differs between compounds; nearly all actives have a fitted effect of over 45% in size. The conditions noted are these: RealTime-Glo luminescence; series mostly up to 76.8 µM. The source says: U.S. Tox21 Program National Center for Advancing Translational Sciences [NCATS] NIH Chemical Genomics Center [NCGC] U.S. Environmental Protection Agency [EPA] National Institutes of Environmental Health Sciences [NIEHS] National Toxicology Program [NTP] U.S. Food and Drug Administration [FDA] Tox21 Assay Overview: Measure of cell viability is critical in the cell-base assay. Analysis of cell viability is necessary for the characterization of cell responses to cytotoxic drugs and environmental stress. A RealTime-Glo MT Cell Viability Assay to monitor cell viability in real time of continues cell culture during 40 hours of compound treatment was used to screen Tox21 10K library compounds in Hek293 cells. The RealTime-Glo MT Cell Viability Assay is a nonlytic, homogeneous, bioluminescent method to measure cell viability in real time using a simple, plate-based method. The assay involves adding NanoLuc luciferase and a cell-permeant prosubstrate to cells in culture. Viable cells reduce the proprietary prosubstrate to generate a substrate for NanoLuc luciferase. This substrate diffuses from cells into the surrounding culture medium, where it is rapidly used by the NanoLuc Enzyme to produce a luminescent signal. The signal correlates with the number of viable cells, making the assay well suited for cytotoxicity studies.
Tox21 Assay Protocol Summary: The mixture of Hek293 cell suspension and reagents were dispensed at 600cells/6 ul/well in 1536-well tissue culture treated black solid bottom plates using a Multidrop dispenser. After the assay plates were incubated at a 37 C/5% CO2 incubator for 5 hours, 23 nL of compounds dissolved in DMSO, positive and negative controls was transferred to the assay plate by a pintool work station. The plates were incubated at 37 C for 40 hours. The luminescence intensity were measured at 0h, 8h, 16h, 24h, 32h and 40h time points using ViewLux plate reader during compound treatment.
On the technique in general: Quantitative high-throughput screening tests each substance at several concentrations.
As for `Cc1cccc(N)n1`, the Potency result is “inactive”.

Turning to `C=CC(C)(CCC=C(C)C)OC(=O)C(C)C` (stereo not given), the Potency entry is “inactive”.

With `CC(C)(O)CCCC1=CCC(C=O)CC1` (stereo not given), the Potency result is “inactive”.

As to `C[C@@H]1NC(=O)[C@@H](N)CNC(=O)[C@H](C2CCNC(N)=N2)NC(=O)/C(=C/NC(N)=O)NC(=O)[C@H](CNC(=O)C[C@@H](N)CCCN)NC1=O` (stereo not given in full), the activity change, negative = cytotoxicity is -3.01% [at 0.29 µM].

With `C/C=C(\C)C=O`, the Potency entry is “inactive”.

In the case of `CCCCC(O)/C=C(C)/C=C/C=C/C(=O)N1CCCC1=O` (stereo not given), the Potency entry was “inactive”.

Turning to `CC(=O)O[C@@H]1CC2C3CCc4cc(OC(=O)c5ccccc5)ccc4C3CCC2(C)[C@H]1OC(C)=O` (stereo not given in full), the Potency result was “inactive”.

Consider `CCCC(C)C(O)CC` (stereo not given), for which the Potency result was “inactive”.

`COc1ccc(Cl)cc1C`: the Potency result was “inactive”.

For `O=Cc1ccc(C(=O)O)cc1`, the Potency result was “inactive”.

Turning to `O=Cc1ccccc1S(=O)(=O)O`, the Potency entry was “inactive”.

Take `CCCCN(CCCC)CCCCCCN(CCCC)CCCC`: the Potency result was “inactive”.

As for `Cc1ccc(Br)cc1`, the Potency result is “inactive”.

As to `CC(C)CC(=O)N[C@H](C(=O)N[C@H](C(=O)N[C@@H](CC(C)C)[C@@H](O)CC(=O)N[C@@H](C)C(=O)N[C@@H](CC(C)C)[C@@H](O)CC(=O)O)C(C)C)C(C)C` (Isovaleryl-VV[Sta]A[Sta]-OH), the Potency result was “inactive”.

Consider `Clc1ccc2c(c1)Nc1ccccc1S2`, for which the Potency entry was “inactive”.

For the compound `O=C1Nc2ccccc2C1=O`, the Potency result is “inactive”.

For `COC(=O)c1ccccc1Cl`, the Potency entry was “inactive”.

With `O=C[C@@H](O)[C@H](O)[C@H](O)CO`, the Potency entry is “inactive”.

For the compound `COc1cnc(NS(=O)(=O)c2ccc(N)cc2)nc1`, the Potency entry was “inactive”.

`CC1=C(O)C(=O)CO1`: the Potency entry was “inactive”.

Consider `O=P(O)(O)C(O)(Cc1cccnc1)P(=O)(O)O`, for which the Potency entry was “inactive”.

With `CC/C=C\CCOC(=O)c1ccccc1`, the Potency result was “inactive”.

For `N=C(N)N`, the Potency entry is “inactive”.

For `CCC(C)(C)C`, the Potency result is “inactive”.

On to `CCCCNCC`, for which the Potency entry was “inactive”.

As for `CC(=O)c1c(C)cc(C(C)(C)C)cc1C`, the Potency result is “inactive”.

For `C=CCON/C(CCC)=C1\C(=O)CC(C)(C)C(C(=O)OC)=C1O`, the Potency result is “inactive”.

For `COC(=O)/C=C(\C)CCC=C(C)C`, the Potency entry is “inactive”.

On to `Nc1cc(S(=O)(=O)O)ccc1O`, for which the Potency result was “inactive”.

Consider `Cc1ccc(OC(=O)CC(C)C)cc1`, for which the Potency result was “inactive”.

As to `CCCCCCC(O)CO` (stereo not given), the Potency result was “inactive”.

For `CCCCc1ccc(Cl)cc1`, the Potency entry is “inactive”.

In the case of `C/C(=N\O)c1ccc(OCC(=O)N2CCCCC2)cc1`, the Potency entry was “inactive”.

For `CCCCCC(=O)CC`, the Potency result is “inactive”.

As to `CCC(C)SSC(C)CC` (stereo not given), the Potency entry was “inactive”.

For the compound `CN1CCN(C(=O)C2CCCCC2)CC1`, the Potency entry is “inactive”.

As for `CCCCCCCCOCCC#N`, the Potency result was “inactive”.

Regarding `C[C@@H]1CC[C@@]2(OC1)O[C@H]1C[C@H]3[C@@H]4CC[C@H]5C[C@@H](O)CC[C@]5(C)[C@H]4CC(=O)[C@]3(C)[C@H]1[C@@H]2C`, the activity change, negative = cytotoxicity is 0.253% [at 6.97 µM].

On to `CC/C=C/CCCCCCCCCCOC(C)=O`, for which the Potency entry was “inactive”.

In the case of `COC(=O)c1c(C)cc(O)c(C)c1O`, the Potency entry is “inactive”.
